# Assay results from ChEMBL document CHEMBL3988442, “University of Dundee, Small-Polar-MMV Screening Library” (2021).
# For part of these data: Entries with a potency or affinity are not part of this list.
# Columns and labels:
# Set-up in all cases: scale not given: direction of the effect not stated beside the values
# [1] = target: Protein translocase subunit SecA (Escherichia coli (strain K12)) (UniProt P10408); experiment: Assay to Identify E. coli SecA ATPase Inhibitors; type: functional; settings: 30 µM
# Sequence of Protein translocase subunit SecA (Escherichia coli (strain K12)) (P10408 whole entry): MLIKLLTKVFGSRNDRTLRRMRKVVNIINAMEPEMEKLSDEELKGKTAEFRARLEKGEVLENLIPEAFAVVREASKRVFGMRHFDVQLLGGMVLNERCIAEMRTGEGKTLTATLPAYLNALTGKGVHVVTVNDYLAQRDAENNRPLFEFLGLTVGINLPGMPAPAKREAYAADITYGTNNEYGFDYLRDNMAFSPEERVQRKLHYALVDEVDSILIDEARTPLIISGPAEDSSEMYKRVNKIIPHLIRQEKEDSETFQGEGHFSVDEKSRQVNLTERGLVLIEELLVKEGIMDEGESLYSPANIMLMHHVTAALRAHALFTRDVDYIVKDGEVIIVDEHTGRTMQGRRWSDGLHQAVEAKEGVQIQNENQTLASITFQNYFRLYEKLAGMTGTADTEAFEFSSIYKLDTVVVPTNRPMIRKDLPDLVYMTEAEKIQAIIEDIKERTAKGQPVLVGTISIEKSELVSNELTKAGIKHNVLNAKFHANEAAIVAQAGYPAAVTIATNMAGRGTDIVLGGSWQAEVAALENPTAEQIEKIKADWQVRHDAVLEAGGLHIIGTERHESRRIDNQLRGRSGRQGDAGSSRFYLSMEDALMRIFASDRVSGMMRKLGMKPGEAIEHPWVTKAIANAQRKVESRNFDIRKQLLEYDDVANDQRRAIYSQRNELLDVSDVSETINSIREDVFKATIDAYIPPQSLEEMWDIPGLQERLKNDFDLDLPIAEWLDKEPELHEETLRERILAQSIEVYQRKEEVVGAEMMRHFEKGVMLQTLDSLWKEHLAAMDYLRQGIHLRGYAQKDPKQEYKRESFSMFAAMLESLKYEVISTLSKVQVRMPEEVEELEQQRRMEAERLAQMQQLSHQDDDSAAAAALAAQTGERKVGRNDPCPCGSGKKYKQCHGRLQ
# [2] = target: T1, Ubiquitin-activating enzyme e1, putative (Leishmania donovani (strain BPK282A1)) (UniProt E9BSI1); experiment: Leishmania donovani Ubiquitin Activating Enzyme (LdE1); type: functional; settings: 30 µM
# T1 sequence (whole entry): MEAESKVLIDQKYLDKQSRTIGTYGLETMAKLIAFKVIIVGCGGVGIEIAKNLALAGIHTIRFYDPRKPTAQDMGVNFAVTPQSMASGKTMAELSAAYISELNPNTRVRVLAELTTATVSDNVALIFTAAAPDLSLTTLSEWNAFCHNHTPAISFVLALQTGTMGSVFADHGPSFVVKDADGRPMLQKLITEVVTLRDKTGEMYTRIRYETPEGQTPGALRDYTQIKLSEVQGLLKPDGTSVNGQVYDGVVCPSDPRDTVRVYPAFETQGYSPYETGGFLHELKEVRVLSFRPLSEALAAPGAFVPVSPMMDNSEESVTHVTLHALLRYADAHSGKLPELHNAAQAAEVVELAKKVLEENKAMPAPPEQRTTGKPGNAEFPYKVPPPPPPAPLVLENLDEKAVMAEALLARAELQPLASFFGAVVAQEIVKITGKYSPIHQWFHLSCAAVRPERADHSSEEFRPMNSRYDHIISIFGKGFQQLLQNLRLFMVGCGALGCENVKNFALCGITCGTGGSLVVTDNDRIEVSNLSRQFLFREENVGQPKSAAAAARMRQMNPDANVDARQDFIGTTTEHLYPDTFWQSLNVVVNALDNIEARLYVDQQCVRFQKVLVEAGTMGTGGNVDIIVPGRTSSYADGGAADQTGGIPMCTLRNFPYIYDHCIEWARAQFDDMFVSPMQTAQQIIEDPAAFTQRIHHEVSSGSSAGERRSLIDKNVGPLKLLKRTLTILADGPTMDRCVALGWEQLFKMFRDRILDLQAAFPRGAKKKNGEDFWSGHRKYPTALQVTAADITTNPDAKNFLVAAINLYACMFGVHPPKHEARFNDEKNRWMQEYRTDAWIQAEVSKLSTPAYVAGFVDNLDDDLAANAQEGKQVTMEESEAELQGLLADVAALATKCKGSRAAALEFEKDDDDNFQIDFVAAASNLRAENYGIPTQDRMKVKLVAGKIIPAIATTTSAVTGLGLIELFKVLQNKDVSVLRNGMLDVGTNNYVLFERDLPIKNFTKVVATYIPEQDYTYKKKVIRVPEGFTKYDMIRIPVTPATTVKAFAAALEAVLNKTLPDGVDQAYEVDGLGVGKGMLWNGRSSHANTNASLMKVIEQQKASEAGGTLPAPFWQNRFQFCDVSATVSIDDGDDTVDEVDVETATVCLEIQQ
# [3] = target: Sialic acid-binding Ig-like lectin 9 (Homo sapiens) (UniProt Q9Y336); experiment: Hs-Siglec9 ALPHAscreen SOP 20170721; settings: 10 µM
# Sequence of Sialic acid-binding Ig-like lectin 9 (Homo sapiens) (Q9Y336 whole entry): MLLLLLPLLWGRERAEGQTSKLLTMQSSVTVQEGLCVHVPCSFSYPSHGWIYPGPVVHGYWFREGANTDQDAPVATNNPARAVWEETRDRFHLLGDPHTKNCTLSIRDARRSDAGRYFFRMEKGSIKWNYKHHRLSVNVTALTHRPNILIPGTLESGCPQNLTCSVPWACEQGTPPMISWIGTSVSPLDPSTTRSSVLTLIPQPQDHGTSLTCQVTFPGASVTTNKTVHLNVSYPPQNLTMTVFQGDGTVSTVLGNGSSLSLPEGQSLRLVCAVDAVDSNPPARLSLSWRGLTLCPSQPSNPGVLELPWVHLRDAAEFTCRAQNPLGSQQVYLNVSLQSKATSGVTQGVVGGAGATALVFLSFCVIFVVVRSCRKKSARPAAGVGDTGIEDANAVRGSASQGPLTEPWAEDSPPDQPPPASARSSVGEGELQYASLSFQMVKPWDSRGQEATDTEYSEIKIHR
# Trypanosoma cruzi = experiment: Trypanosoma cruzi phosphomannomutase and mannose-1-phosphate guanylyltransferase assay; type: functional; settings: 10 µM
# [4] = target: T2, Arginase-2, mitochondrial (Homo sapiens) (UniProt P78540); experiment: in vitro enzyme assay to detect the production of urea directly proportional to the activity of Arginase II; type: functional; settings: 33.3 µM; further: in the data most compounds retested in dose-response had high values
# T2 sequence (whole entry): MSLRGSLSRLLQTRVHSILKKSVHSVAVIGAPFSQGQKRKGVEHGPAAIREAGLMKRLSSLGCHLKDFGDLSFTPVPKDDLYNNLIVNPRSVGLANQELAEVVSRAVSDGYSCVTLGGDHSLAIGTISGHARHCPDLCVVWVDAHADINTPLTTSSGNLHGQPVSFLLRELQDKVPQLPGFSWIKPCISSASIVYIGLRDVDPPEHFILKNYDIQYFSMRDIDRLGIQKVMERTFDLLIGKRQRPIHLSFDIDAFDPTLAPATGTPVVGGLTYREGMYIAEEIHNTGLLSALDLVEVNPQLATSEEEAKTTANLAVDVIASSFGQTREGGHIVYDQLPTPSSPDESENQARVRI
# [5] = target: T3, Proteasome subunit beta (Trypanosoma cruzi) (UniProt O96673); experiment: Trypanosoma cruzi proteasome chymotrypsin-like activity (TcProtChymo) assay.; further: in the data most compounds retested in dose-response had high values; type: functional; settings: 9.37 µM
# T3 sequence (whole entry): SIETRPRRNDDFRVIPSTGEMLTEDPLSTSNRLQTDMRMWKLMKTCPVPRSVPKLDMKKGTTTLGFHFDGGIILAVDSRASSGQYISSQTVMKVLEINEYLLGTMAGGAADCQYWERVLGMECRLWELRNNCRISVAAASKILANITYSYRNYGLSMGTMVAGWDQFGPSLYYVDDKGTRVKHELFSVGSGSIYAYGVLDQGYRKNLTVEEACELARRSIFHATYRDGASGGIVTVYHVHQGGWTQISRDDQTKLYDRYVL
# Homo sapiens = organism: Homo sapiens; experiment: To identify inhibition of the IFN signalling (Jak-Stat) pathway via expression of an eGFP reporter gene under the control of an IFN-stimulated response element (ISRE) containing MxA promoter.; type: functional; settings: 30 µM
# [6] = target: T4, Tyrosyl-tRNA synthetase, putative (Trypanosoma cruzi (strain CL Brener)) (UniProt Q4DSP6); experiment: Trypanosoma cruzi tyrosyl tRNA synthetase (TcYRS) _High Tyrosine SOP; type: functional; settings: 30 µM; further: in the data most compounds retested in dose-response had high values
# T4 sequence (whole entry): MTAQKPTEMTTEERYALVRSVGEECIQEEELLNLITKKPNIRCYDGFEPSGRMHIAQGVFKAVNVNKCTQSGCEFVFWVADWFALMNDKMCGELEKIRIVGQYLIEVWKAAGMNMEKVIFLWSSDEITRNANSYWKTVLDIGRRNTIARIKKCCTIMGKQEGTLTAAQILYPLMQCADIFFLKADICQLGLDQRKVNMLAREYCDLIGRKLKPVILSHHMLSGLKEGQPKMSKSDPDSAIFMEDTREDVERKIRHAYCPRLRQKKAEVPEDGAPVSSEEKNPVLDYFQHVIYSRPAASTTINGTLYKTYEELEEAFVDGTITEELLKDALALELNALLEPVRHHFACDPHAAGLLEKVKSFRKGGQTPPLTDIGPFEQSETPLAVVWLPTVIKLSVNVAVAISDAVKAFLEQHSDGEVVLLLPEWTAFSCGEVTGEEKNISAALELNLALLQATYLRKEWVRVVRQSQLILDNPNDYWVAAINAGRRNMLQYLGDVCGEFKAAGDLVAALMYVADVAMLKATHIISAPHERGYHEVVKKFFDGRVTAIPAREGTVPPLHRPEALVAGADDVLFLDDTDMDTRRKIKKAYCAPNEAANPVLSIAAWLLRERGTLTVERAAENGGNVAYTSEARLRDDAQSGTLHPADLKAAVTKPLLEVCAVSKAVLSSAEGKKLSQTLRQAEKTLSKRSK
# [7] = target: T4, Tyrosyl-tRNA synthetase, putative (Trypanosoma cruzi (strain CL Brener)); experiment: Trypanosoma cruzi tyrosyl tRNA synthetase (TcYRS) SOP; type: functional; settings: 30 µM
# [8] = target: Chromo domain-containing protein 1 (Saccharomyces cerevisiae (strain ATCC 204508 / S288c) (Baker's yeast)) (UniProt P32657); experiment: ScCHD-1 Enzyme Inhibition Assay; type: functional; settings: 30 µM; further: in the data most compounds retested in dose-response had high values
# Sequence of Chromo domain-containing protein 1 (Saccharomyces cerevisiae (strain ATCC 204508 / S288c) (Baker's yeast)) (P32657 whole entry, the tested form may be a part): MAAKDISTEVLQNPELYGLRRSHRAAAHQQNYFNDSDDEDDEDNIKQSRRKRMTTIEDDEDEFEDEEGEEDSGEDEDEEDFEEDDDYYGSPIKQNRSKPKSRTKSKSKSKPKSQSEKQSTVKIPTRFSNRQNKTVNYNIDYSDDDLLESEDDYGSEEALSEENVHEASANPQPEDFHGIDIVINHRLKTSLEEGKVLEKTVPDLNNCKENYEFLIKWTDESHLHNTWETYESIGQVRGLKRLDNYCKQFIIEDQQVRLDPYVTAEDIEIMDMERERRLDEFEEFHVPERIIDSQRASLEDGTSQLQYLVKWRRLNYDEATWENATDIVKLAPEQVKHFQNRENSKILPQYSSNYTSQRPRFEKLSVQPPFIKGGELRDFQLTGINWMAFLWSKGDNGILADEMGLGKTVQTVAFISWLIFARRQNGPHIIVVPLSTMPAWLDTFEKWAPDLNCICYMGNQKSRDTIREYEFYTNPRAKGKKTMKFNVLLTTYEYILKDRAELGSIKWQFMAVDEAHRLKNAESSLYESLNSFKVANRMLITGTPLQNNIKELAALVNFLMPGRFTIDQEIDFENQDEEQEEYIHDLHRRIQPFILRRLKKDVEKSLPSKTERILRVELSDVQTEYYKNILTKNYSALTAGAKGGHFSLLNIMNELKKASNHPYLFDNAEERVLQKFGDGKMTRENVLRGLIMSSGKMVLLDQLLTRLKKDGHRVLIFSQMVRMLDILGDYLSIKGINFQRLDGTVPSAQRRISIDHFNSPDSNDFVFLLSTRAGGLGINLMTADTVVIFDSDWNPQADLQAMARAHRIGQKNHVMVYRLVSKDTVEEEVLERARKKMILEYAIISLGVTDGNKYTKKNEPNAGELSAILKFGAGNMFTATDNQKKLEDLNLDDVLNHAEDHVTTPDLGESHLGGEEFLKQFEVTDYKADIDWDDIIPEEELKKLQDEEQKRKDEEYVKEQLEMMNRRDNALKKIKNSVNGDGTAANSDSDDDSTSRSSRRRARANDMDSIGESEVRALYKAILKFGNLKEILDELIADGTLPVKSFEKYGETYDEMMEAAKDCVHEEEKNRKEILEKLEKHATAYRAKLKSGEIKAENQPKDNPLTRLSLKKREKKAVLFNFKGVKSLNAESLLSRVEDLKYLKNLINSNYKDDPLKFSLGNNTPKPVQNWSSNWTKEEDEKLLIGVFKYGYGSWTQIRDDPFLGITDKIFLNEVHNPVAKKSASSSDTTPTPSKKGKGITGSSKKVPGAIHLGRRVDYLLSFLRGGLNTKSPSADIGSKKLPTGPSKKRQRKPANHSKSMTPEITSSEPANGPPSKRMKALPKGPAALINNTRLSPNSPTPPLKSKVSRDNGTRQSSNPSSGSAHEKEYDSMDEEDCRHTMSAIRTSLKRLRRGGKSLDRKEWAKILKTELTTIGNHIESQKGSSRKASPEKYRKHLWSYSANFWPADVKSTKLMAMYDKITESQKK
smiles,measurement,setting,value
COCCN1CC(C(=O)NCc2ccnc(-n3cccn3)c2)CC1=O (stereo not given),Percent Effect,[1],-3.79%
same,Percent Effect,[2],-5.13%
same,Percent Effect,[3],-5.84%
same,Percent Effect,Trypanosoma cruzi,-1.22%
same,Percent Effect,[4],3.28%
same,Percent Effect,[5],-1.79%
same,Percent Effect,Homo sapiens,23.2%
same,Percent Effect,[6],-2.39%
same,Percent Effect,[7],-3.61%
same,Percent Effect,[8],6.47%
O=C(Cc1cccs1)N1CC[C@H]2[C@@H]1CCC(=O)N2c1cccnc1,Percent Effect,[1],-2.81%
same,Percent Effect,[2],29.9%
same,Percent Effect,[3],-3.71%
same,Percent Effect,Trypanosoma cruzi,-1.31%
same,Percent Effect,[4],1.37%
same,Percent Effect,[5],16.1%
same,Percent Effect,Homo sapiens,-2.71%
same,Percent Effect,[6],3.87%
same,Percent Effect,[7],7.5%
same,Percent Effect,[8],-11%
COc1ccc(CN(C)CC(=O)NC2(C)CCS(=O)(=O)C2)cc1F (stereo not given),Percent Effect,[1],0.854%
same,Percent Effect,[2],0%
same,Percent Effect,[3],4.26%
same,Percent Effect,Trypanosoma cruzi,-5.42%
same,Percent Effect,[4],4.88%
same,Percent Effect,[5],2.8%
same,Percent Effect,Homo sapiens,17.4%
same,Percent Effect,[6],-0.526%
same,Percent Effect,[7],0%
same,Percent Effect,[8],-1.6%
CCn1cc2c(n1)C(COC)CN(Cc1ccccn1)C2 (stereo not given),Percent Effect,[1],-4.98%
same,Percent Effect,[2],9.09%
same,Percent Effect,[3],-6.05%
same,Percent Effect,Trypanosoma cruzi,-2.43%
same,Percent Effect,[4],-2.43%
same,Percent Effect,[5],16.7%
same,Percent Effect,Homo sapiens,34.2%
same,Percent Effect,[6],2.63%
same,Percent Effect,[7],7.69%
same,Percent Effect,[8],-3.98%
O=C(NCc1cc(O)ncn1)C1CCOc2ccccc2C1 (stereo not given),Percent Effect,[1],-6.27%
same,Percent Effect,[2],5.41%
same,Percent Effect,[3],6.22%
same,Percent Effect,Trypanosoma cruzi,1.26%
same,Percent Effect,[4],5.94%
same,Percent Effect,[5],14.4%
same,Percent Effect,Homo sapiens,15.2%
same,Percent Effect,[6],6.92%
same,Percent Effect,[7],12.2%
same,Percent Effect,[8],-2.81%
NC(=O)c1cc(C2CCCN(CCc3ccccn3)C2)n[nH]1 (stereo not given),Percent Effect,[1],-0.145%
same,Percent Effect,[2],-12.8%
same,Percent Effect,[3],-3.53%
same,Percent Effect,Trypanosoma cruzi,3.29%
same,Percent Effect,[4],4.1%
same,Percent Effect,[5],-3.67%
same,Percent Effect,Homo sapiens,2.63%
same,Percent Effect,[6],3.35%
same,Percent Effect,[7],-1.21%
same,Percent Effect,[8],-1.37%
